Experimental data as given in ChEMBL document CHEMBL4513216, “Probing the Open Global Health Chemical Diversity Library for Multistage-Active Starting Points for Next-Generation Antimalarials” (ACS Infect Dis, 2020).
The whole screen tested about 69,000 compounds, of which about 8,600 (12%) showed an effect of 50% or more. The entries come from a sample that favours strong results as a whole.

Test system: Plasmodium berghei
Assay: Screen against P. berghei liver stage (PbLuc), transformed with Luciferase, at 10uM
Assay type: functional, HepG2
Conditions: tested at 10 uM

Compound	INHIBITION [%]
CCn1cnnc1C1CCN(C(=O)c2ccc3ccccc3n2)CC1	26.4
CNS(=O)(=O)c1ccc(CN2CCCN(CC(C)C)CC2)cc1	34.1
CCS(=O)(=O)N1CCCCC1c1nc(C(C)C)no1 (configuration not stated)	57.3
CCNc1ccnc(N2CCN(Cc3ncccc3C)CC2)n1	51.3
c1cnc(N2CCO[C@H]3CN(CC4CCOC4)C[C@H]32)cn1 (some centres not stated)	44.8
CCC[C@H]1CN(CCS(C)(=O)=O)C[C@@H]1NC(=O)c1ccccc1F	-30.2
O=C(c1cc(Br)c[nH]1)N1CCN(Cc2ccco2)CC1	55.4
CN1CCCC1c1ccc(C(=O)Nc2c3c(nn2C)CCC3)s1 (configuration not stated)	56
CC(C)N1CCC(NC(=O)c2cn(-c3ccc(F)cc3)nn2)C1 (configuration not stated)	23.7
Cc1cnn(CC2CN(c3nc4ccccc4o3)CCO2)c1 (configuration not stated)	44.1
Cc1cnn(C2CN(CC(O)c3ccccc3)C2)c1 (configuration not stated)	29
COc1ccc(-c2nnc(C(C)N3CCC4(CC3)OCCO4)o2)cc1 (configuration not stated)	69.3
c1csc(CN2CC(c3nc(-c4cnccn4)no3)C2)c1	-12.6
CCOC(=O)CC1CCCCN1C(=O)c1cc(C)on1 (configuration not stated)	17.5
COCCN(Cc1ccco1)Cc1nc(-c2ccc(C)c(F)c2)no1	-16.7
Cc1nnc2n1CCN(CCOc1cccc(C#N)c1)C2	44.1
CN1CCN(C2CCN(C(C(N)=O)c3ccccc3)CC2)C1=O (configuration not stated)	20.9
CCn1cc(NC(=O)NCc2ccc3c(c2)OCO3)cn1	-25.9
O=C(c1cocn1)N1CCC[C@]2(C[C@@H](OCC3CC3)CO2)C1	-2.72
O=C(Cc1ccccn1)N1CCC2(CC1)CN(c1ncccn1)CCO2	27.6
CCN1CCC2(CC1)OCCN2C(=O)c1ccc(OC)c(Cl)c1	45
CC(=O)N(C)Cc1cccc(NC(=O)N(C)Cc2nccs2)c1	-49.3

Compound	INHIBITION [%]
CC(C)Nc1nc(O)cc(C2CC(=O)N(Cc3ccccc3)C2)n1 (configuration not stated)	18.3
COc1cc(CN(C)C(=O)NC2CC2)ccc1SC	14.3
O=C(c1cc(F)cc2[nH]cnc12)N1CCCC1Cn1cccn1 (configuration not stated)	39.7
Cc1cc(Cl)cc(C)c1CNC1CCN(CC(=O)N(C)C)CC1	56.1
Cn1cc(C(=O)OC2CN(c3nc4c(C(F)(F)F)cccc4s3)C2)nn1	-45.6
CN(C)C(=O)[C@H]1CO[C@H]2CCN(c3ncc(F)cn3)C[C@H]2C1	34.2
O=C1[C@@H]2CCN(Cc3ccoc3)C[C@@H]2OCCN1Cc1cccc(F)c1	70.7
COCC(=O)N(C)Cc1nc(N2CCCC2)ncc1-c1ccncc1	52
c1ccc(CN2CCC3(CC2)CN(c2ccccn2)CCO3)nc1	-6.97
O=C(Nc1cccc(CNCc2cccnc2)c1)C1CCCC1	39.65
CSc1nnc(C2CCN(C(=O)N3CCCC3)CC2)n1C	16.185
Cc1cc(CN[C@@H](C)C(N)=O)c(C)s1	16.3
c1cncc(-c2nnn3c2COCC(CNC2CCOCC2)C3)c1 (configuration not stated)	33.4
CC(C)C(=O)N1CCN(Cc2cnn(C)c2)CC2(CC(=O)N(C)C2)C1 (configuration not stated)	-10.3
O=C(CSCCN1CCOCC1)N1CCc2ccccc2C1	76
CCSc1nnc([C@@H](N)CC(C)C)o1	-4.56
CC(=O)NCC1CCCN(C(=O)Cc2c(C)noc2C)C1 (configuration not stated)	-4.12
O=C(C1CN(Cc2ccsc2)Cc2ccnn2C1)N1CCCC1 (configuration not stated)	15.7
NC(=O)C1CNCCN1C(=O)COc1ccccc1 (configuration not stated)	36
CC(=O)N1CCO[C@@H]2CN(S(=O)(=O)C3CC3)CC[C@@H]2C1	37.6
COc1cccc(CN2CCC3(CCN(C(=O)C4CC=CC4)CC3)C2)c1	21.3
COc1cccc(CNc2c(C)cnc3c2c(=O)n(C)c(=O)n3C)c1	48.1

Compound	INHIBITION [%]
COc1cc(N2C[C@H]3CCC[C@@H](CN(C)C)[C@H]3C2)ncn1	32.2
CCC(CC)CN1CCC2(CCCN(c3ncccn3)C2)C1 (configuration not stated)	62.5
CC(NC(=O)NC1CCN(Cc2ccncc2)CC1)c1ccccc1F (configuration not stated)	68.9
O=C(O)C1(Cc2ccc(-c3cccs3)cc2)CCNC1 (configuration not stated)	35.55
Cc1ccoc1C(=O)N1C[C@H](OCc2cccnc2)[C@H]2OCCC[C@H]21	33.4
CCc1nnsc1C(=O)N1CCCC(COc2ccc(F)cc2)C1 (configuration not stated)	26.4
Cc1cccc(C(=O)N2C[C@@H]3CCN(c4cccnc4)C[C@@H]3C2)c1	23.3
CC(C)(C)C(=O)N1CCC(c2nc(O)cc(-c3ccncc3)n2)CC1	11.1
Cc1ccc(CN2C[C@@H]3CCCO[C@@H]3[C@H](NC(=O)CC3CC3)C2)s1	49.3
CC(=O)N1CCC(C)(c2cc(C(=O)NCC(C)(C)C)nc(C)n2)CC1	37.9
CCCOc1ccc(CC2=NC(C)(CO)CO2)cc1 (configuration not stated)	58.3
O=C(c1cscn1)N1CCC2(CCN(Cc3nccs3)CC2)C1	14.8
Cc1cnc2n(c1=O)C(CC(=O)NCc1cccnc1)CS2 (configuration not stated)	40.9
COc1ccc(CN2CCn3cc(Cn4cccn4)nc3C2)cc1	7.9
Cc1nnc(CN2CCC3(CCC(=O)N(C4CCC(O)CC4)C3)CC2)o1 (configuration not stated)	26
Cn1ccc(C(=O)N2CCN(CC(O)C(C)(C)C)CC2)cc1=O (configuration not stated)	25.6
COc1cccc(CN(Cc2ccco2)Cc2cnc(C)n2C)c1	65.7
COc1ccc(C(=O)N2CC(=O)N(C3CCC3)CC(O)C2)c(OC)c1 (configuration not stated)	13.9
CC(NS(C)(=O)=O)C(=O)N(C)Cc1csc(-c2cccs2)n1 (configuration not stated)	-102
COC(=O)CN(C)Cc1cc(Br)cs1	53.2
COc1ccc(N(C(=O)c2ccccn2)C(C)C)cc1F	50.8
CCC(=O)N1CCC1c1cc(NC2CCCC2)nc(C)n1 (configuration not stated)	14.5

Compound	INHIBITION [%]
NC(=O)Cn1cc(NC(=O)N2CCSCC2)cn1	-15
CCOCc1nc(N2CCCC2)sc1C(=O)NCCC(=O)OCC	2.55
CCc1ncc2c(n1)CN(C(=O)c1c(C)[nH]c(C(C)=O)c1C)C2	39.6
CCc1ccc(C2CCCCCN2C(=O)CNC(=O)C2CC2)o1 (configuration not stated)	63.7
CCNc1cc2c(nn1)CCN(C(=O)C1Cc3ccccc3O1)C2 (configuration not stated)	18.6
Cn1nccc1C(=O)N1CCCN(CCCc2ccccc2)CC1	-16.8
CC(=O)N1CCCC2(CN(Cc3ccc(C)s3)CCO2)C1 (configuration not stated)	-46.8
O=C([C@H]1CC[C@@H]2[C@@H](CCN2Cc2nccs2)O1)N1CCOCC1	-1.12
COc1ccc(C(=O)N2CCCS2(=O)=O)cc1	-11.4
CCOCc1nc(-c2ccc(F)cc2Cl)n(C2CCN(C)CC2)n1	8.51
COC(=O)c1ccc(OC)c(CN2CCN(CC(C)C)C(=O)C2C)c1 (configuration not stated)	-14.1
Cc1nn(C)c(N(C)C)c1CNC(C)COc1ccc(F)cc1 (configuration not stated)	-59.4
CC(=O)N1CC2(CCN(C(=O)c3ccc4c(c3)OCCO4)CC2)C1	-38.1
CC(Cn1cccn1)NC(=O)NCCc1cnn(C)c1 (configuration not stated)	49.6
COCC1CN(Cc2ccoc2)Cc2nn(C)cc21 (configuration not stated)	24.1
CC(C)C1CN(S(=O)(=O)C2CC2)CCCN1Cc1ccc(F)cc1 (configuration not stated)	45.6
Cc1[nH]ncc1CCCNC(=O)Nc1ccc(C#N)cc1	-70.3
CCNC(=O)[C@@H]1CCCN1C1(C(=O)NC)CCCCC1	10.5
Cc1cc(CN2CCN(C(=O)CCc3ccco3)CC2)on1	14
CCCc1nnc(N2CCC(N3CCCCCC3)CC2)o1	23.3
Cc1ccc(C(=O)N2CCn3cnc(COCC4CC4)c3C2)cn1	45.2
CN1CCCC(CNC(=O)N(C)Cc2ccc(Cl)c(F)c2)C1 (configuration not stated)	31

Compound	INHIBITION [%]
O=S(=O)(c1ccccc1)N1CCC2(CCCN2CC2CCCC2)C1 (configuration not stated)	71.1
CCN1Cc2cc(F)ccc2N(C(C)=O)CCC1=O	23
CN1CCN(C(=O)CCn2c(C(F)(F)F)cc3cccnc32)CC1	-15.3
CCc1ccc(C2CCCN2C(=O)NCC(=O)NCC(C)C)o1 (configuration not stated)	60.4
Cc1ccc(NC(=O)c2coc(C)n2)c(C)c1	62.3
Cc1cc(N2Cc3cnn(CCO)c3C2)nc(-c2ccccc2)n1	-81.1
COc1cccc(CN(C)C(=O)CN2CCN(CCO)CC2)c1	13.7
Cc1cnccc1-n1nc(C(C)C)nc1CCc1cnccn1	-3.12
CCn1nc(C)c(NC(=O)CN2CCN(C(C)=O)CC2)c1C	-4.23
COc1cccc(OC2CN(C(=O)C3CCCN(C(=O)N(C)C)C3)C2)c1 (configuration not stated)	42.6
CCCN(CCC)C(=O)c1cnn(C)c1C	51.3
CC[C@@H]1N(Cc2nccs2)CCC[C@]12CCC(=O)N2CCOC	16.4
Cc1nc(C2CCCN2C(=O)COCc2ccccc2)no1 (configuration not stated)	7.27
Cc1nn(C)c(C)c1C1CCCN1C(=O)c1cnccn1 (configuration not stated)	2.97
COc1ccc(CCC2CCCCN2)cc1 (configuration not stated)	49.6
COC1[C@@H]2CC[C@H]1CN(c1nc(C)nc3sccc13)C2 (some centres not stated)	72.6
Cc1nsc(C(=O)NCCc2cccs2)n1	-12.1
O=C1CC2(CCN(Cc3cccs3)C2)CN1c1cccc(F)c1 (configuration not stated)	59.2
Cc1cnc(C(=O)N2C[C@H](N3CCOCC3)[C@@H]3OCCC[C@@H]32)cn1	45.7
